From PubChem
A selection: hits, their analogues and other compounds. The true share with any hit is near 21%.
DT40 TDP1 no CPT: qHTS for Inhibitors of human tyrosyl-DNA phosphodiesterase 1 (TDP1): qHTS in cells in absence of CPT; 420,000 compounds, 15% hits; DT40 Tdp1-/- hTDP1 cells, no CPT, ATP luminescence, 48 h; Potency, µM (doses to about 46.2 µM), inactives show top-dose activity change, negative = growth inhibition, hits mostly inhibitors; note: potency is the fitted concentration of half-maximal effect; % is set by controls: 0 for no effect and ±100 for the full control effect; nearly all actives have a fitted effect of over 55% in size
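Cells were dispensed at 400 per well, compounds added by pin tool, plates incubated ≥48 hr at 37 °C, then CellTiter-Glo added for 30 min at room temperature before luminescence reading. Line: DT40 Tdp1-/- complemented with hTDP1; camptothecin omitted.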
D3 antag: antagonists of human D3 dopamine receptor; 360,000 compounds, 2.5% hits; P35462; AID 652054; max response, negative = inhibition, %; D3R cells, DiscoveRx beta-arrestin luminescence, antagonist mode; stronger effect = lower value; in the data active = max response below about -50%; inconclusive = no clear call, values can overlap the other calls; note: % is set by controls: 0 for no effect and ±100 for the full control effect
Target sequence (P35462 whole entry, looked up): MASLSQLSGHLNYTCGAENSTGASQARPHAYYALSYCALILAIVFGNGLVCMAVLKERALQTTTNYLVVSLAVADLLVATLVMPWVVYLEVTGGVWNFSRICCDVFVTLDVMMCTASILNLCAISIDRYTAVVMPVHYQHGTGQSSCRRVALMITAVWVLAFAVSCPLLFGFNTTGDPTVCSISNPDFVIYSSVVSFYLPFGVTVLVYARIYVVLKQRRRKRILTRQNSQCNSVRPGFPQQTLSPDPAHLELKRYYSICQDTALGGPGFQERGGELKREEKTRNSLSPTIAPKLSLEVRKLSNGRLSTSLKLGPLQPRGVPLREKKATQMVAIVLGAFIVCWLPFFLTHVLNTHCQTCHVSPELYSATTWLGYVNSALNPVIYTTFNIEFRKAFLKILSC
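Cells plated overnight at 1500 cells/well, then exposed to library compounds with dopamine controls for 90 minutes at 37 degrees C. DiscoveRx reagent added for 30–60 minutes at room temperature; luminescence read, quantitative HTS format.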
DRD3 agonist: agonists of human D3 dopamine receptor | 410,000 compounds, 0.58% hits | D3R DiscoveRx beta-arrestin cells, luminescence, 90 min | max activation, % | P35462; in the data active = max activation above about 30%; note: 0% is about no effect
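Agonist mode: compounds and dopamine controls were applied to plated cells for 90 min at 37 degrees C after an overnight attachment at 1500 cells/well. Luminescent read-out followed 30 - 60 minutes at room temperature with DiscoveRx detection reagent.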
ClpP mod: qHTS Assay for Activators of ClpP; 340,000 compounds, 1.9% hits; purified B. subtilis ClpP, FRET peptide cleavage, 20 min; ATP-dependent Clp protease proteolytic subunit (Bacillus subtilis (strain 168)), P80244; Potency, µM (series often up to 57.5 µM), for the others: at the top dose activity change, negative = active; active = well fitted falling curve with a large enough effect; inconclusive = small, poorly fitted or top-dose-only effect; inactive = no such curve, though single readings can be large or run the other way; note: potency is the fitted concentration of half-maximal effect; the source files actives as falling curves though it sought activators and does not explain the sign; nearly all actives have a fitted effect of over 65% in size
Target sequence (P80244 whole entry, looked up): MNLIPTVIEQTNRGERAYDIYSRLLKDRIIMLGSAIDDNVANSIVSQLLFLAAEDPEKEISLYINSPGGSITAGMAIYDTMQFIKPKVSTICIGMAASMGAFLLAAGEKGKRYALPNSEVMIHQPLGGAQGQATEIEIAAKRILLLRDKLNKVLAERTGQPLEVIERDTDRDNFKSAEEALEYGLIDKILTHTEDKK
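ClpP 10 microg/mL final, pH 8 Tris/KCl buffer with BSA, glycerol, Tween-20; compound pinned in; FRET-FV substrate; RT 20 min; Ex320/Em430; ΔFRET vs ADEP 5.8 microM, DMSO, no enzyme.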
DT40 TDP1 CPT: DT40-hTDP1 cell growth loss with CPT; chicken DT40 Tdp1-/-;hTDP1 cells + 20 nM CPT, ATP luminescence, 48 h; Potency, µM (doses to about 46.2 µM), for inactives: at the highest dose activity change, negative = growth inhibition, most hits filed as inhibitors; 420,000 compounds, 12% hits; AID 686979; note: potency is the fitted concentration of half-maximal effect; % is set by controls: 0 for no effect and ±100 for the full control effect; nearly all actives have a fitted effect of over 55% in size
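Chicken DT40 Tdp1-/- cells complemented with human TDP1, 400 cells/well, exposed to compounds plus 20 nM camptothecin for at least 48 h at 37 C; viability read as ATP content by CellTiter-Glo luminescence.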
IL-1B inflam inh: blocks inflammasome-driven IL-1 beta release | THP-1 LPS/ATP IL-1B secretion, AlphaLISA, 16 h; stronger effect = lower value | activity change, % at 57.5 µM | 360,000 compounds, 4.7% hits | AID 743279; in the data active = activity change below about -50%; inconclusive = mostly about -30% to -49%; note: % is set by controls: 0 for no effect and ±100 for the full control effect
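Secreted IL-1B measured by AlphaLISA bead assay after 16 h compound exposure of THP-1 cells; compounds (final up to 57.5 uM) added 1 h before LPS (250 ng/mL) and ATP (1.25 mM) stimulation; lower signal means less secretion.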
* marks the source's active call; other numbers are inactive results; ? = inconclusive; . = not tested or not shown; [ ] = another dose, or the depositor's remark. Unless noted, calls come from the whole dose curve; as a rule, active = well fitted inhibition curve with a large enough effect; inconclusive = small, poorly fitted or top-dose-only effect; inactive = flat fitted curve, though single readings scatter.

SMILES	DT40 TDP1 no CPT	D3 antag	DRD3 agonist	ClpP mod	DT40 TDP1 CPT	IL-1B inflam inh
O=c1ccnc(Nc2ccc([N+](=O)[O-])cc2)[nH]1	?	0	-7	.	?	34
CCOC(=O)c1c(NC(=O)Cc2ccccc2)sc2c1CC(C)(C)NC2(C)C	?	-7	11	-4%	?	-28
CCOC(=O)c1cc2c(=O)n3ccccc3nc2n(C)c1=NC(=O)c1c(-c2ccccc2Cl)noc1C	-3%	.	-14	-7%	-14%	.
Cc1cccc(NS(=O)(=O)c2ccc(C)c(C(=O)NCC(c3cccs3)N3CCOCC3)c2)c1 (configuration not stated)	16µM*	2	9	1%	?	0
COc1ccc(C)cc1-n1c(SCC(=O)Nc2cc(C)on2)nc2ccccc2c1=O	13µM*	-4	-7	1%	10µM*	10
O=C(C1CCOC1)N1CCOc2ccc(CN3CCC(Oc4cccnc4)CC3)cc2C1 (configuration not stated)	-10%	.	.	.	-13%[9.04 µM]	.
CCCCN(C=O)c1c(CC)nc2c(OCCOc3ccc(F)cc3)cccn12	16µM*	1	10	-6%	?	-8
COc1ccc([C@@]23Oc4cc(OC)cc(OC)c4[C@]2(O)[C@H](O)[C@H](C(=O)N(C)C)[C@H]3c2ccccc2)cc1	0.0092µM*	-29	8	-2%	0.0073µM*	-3
CCN(C(N)=S)c1ccccc1	-3%	-5	9	-2%	-22%	7
COc1cccc(NC(=O)CN(C)C(=O)c2ccccc2-c2nc3ccccc3s2)c1	23µM*	5	-5	?	?	-2
O=C(C[n+]1ccccc1Cl)c1ccc2ccccc2c1	?	.	.	-18%	?	.
CN(C(=O)c1cc2c(s1)-c1ccccc1S(=O)(=O)C2)c1ccccc1	23µM*	13	-7	.	12µM*	7
CCOC(=O)c1ccc(NC(=O)CCC(=O)N2CCSc3ccccc32)cc1	13µM*	.	-22	1%	23µM*	.
CCc1ccc(N2CCN(S(=O)(=O)CC34CCC(CC3=O)C4(C)C)CC2)cc1 (configuration not stated)	21µM*	-21	8	.	-53%	-67*
CCOc1ccc(C(=O)Cc2ccc3oc(C(=O)O)cc3c2)c(O)c1	-4%	-62*	-19	-4%	-11%	-18
CC1(C)CC(=O)C(C2(O)C(=O)N(Cc3ccccc3)c3ccccc32)CO1 (configuration not stated)	5.2µM*	-28	-7	1%	4.6µM*	-2
CCN(C(=O)c1nn(C)c2c1CSc1ccccc1-2)c1cccc(C)c1	21µM*	.	-7	-1%	12µM*	.
COc1cc(Nc2nc3c(S(=O)(=O)c4ccc(C)c(C)c4)nnn3c3ccsc23)cc(OC)c1	13µM*	.	3	-27%	9.2µM*	.
COc1ccc(OC)c2[nH]c(=O)c(CCNC(=O)c3cccs3)cc12	-14%	38	-1	2%	-18%	-28
O=C1NC(=O)/C(=C/c2cccc([N+](=O)[O-])c2)N1	-6%	12	1	2%	0%	15
Clc1ccc(-c2cnc3n2CCCCC3)cc1	9.2µM*	-19	-3	.	15µM*	?
Cc1ncc2c(c1CNC(=O)/C=C/c1cccs1)CCN(C(=O)c1c(C)noc1C)C2	-13%	.	.	.	16%[9.04 µM]	.
COc1ccccc1N1CCN(C2CCCN(C(=O)c3cccc(-c4ccco4)c3)C2)CC1 (configuration not stated)	?	-66*	-13	-10%	?	?
COc1ccc(C2(c3ccc(OC)cc3)NC(=O)N(CC(=O)N(C)C3CCC(C)CC3)C2=O)cc1 (configuration not stated)	-14%	5	3	-1%	-27%	-56*
COc1ccc(Cn2c(O)c(C=Nc3ccc(C)cc3)c3ccccc3c2=O)cc1	-21%	124	-23	144%	-3%	-13
SMILES	DT40 TDP1 no CPT	D3 antag	DRD3 agonist	ClpP mod	DT40 TDP1 CPT	IL-1B inflam inh
CCOC(=O)C1CCN(C(=O)c2ccccc2NC(=O)c2nsc3ccccc23)CC1	?	.	-13	-4%	?	.
Cc1ccc(NC(=O)c2c(C(F)(F)F)nn(C)c2SCc2cccc(C(F)(F)F)c2)cc1C	4.1µM*	7	1	-1%	7.3µM*	-21
CCOc1ccc(CN2CCc3nc(N4CCN(c5ncccn5)CC4)ncc3C2)cc1OC	?	.	5	-2%	21µM*	.
CCOC(=O)N1CCN(C(=O)CSc2ccc3nnc(CCNC(=O)c4ccc(OC)cc4)n3n2)CC1	?	-9	8	.	-2%	-4
CCCN(CCC)CCCNC(=O)c1cn(CCOC)c(=O)c2c1c1ccccc1n2C	-15%	-11	3	14µM*	?	6
CCOC(=O)C1=C(c2cccc(Oc3ccccc3)c2)NC(=S)NC1C (configuration not stated)	23µM*	17	-5	-1%	?	-19
CC(=O)c1ccc(Nc2cc(C)nc3c(C)cccc23)cc1	1.3µM*	-7	-1	-7%	1.3µM*	-7
CC(C)(c1ccccc1)c1ccc(OCc2ccc(C(=O)O)o2)cc1	-9%	-19	-14	-1%	-13%	5
C=CCNC(=S)N1N=C(c2ccco2)CC1c1ccco1 (configuration not stated)	-28%	20	6	.	-10%	1
COCn1cnc(-c2ccccc2)c1-c1ccccc1	?	4	6	.	-25%	-13
Cc1ccc(-c2noc(-c3ccc(N4CCOCC4)c([N+](=O)[O-])c3)n2)cc1	21µM*	.	-10	0%	-14%	.
COc1ccccc1OCc1ccc(C(=O)NCCN(C)C)o1	13%	4	0	0%	6%	28
O=S(=O)(/C(=C/c1ccc(C(F)(F)F)cc1)c1nc2ccccc2[nH]1)c1ccccc1	2.9µM*	-77*	-29	0%	2.6µM*	-104*
Cn1cnc2c(=O)oc3ccc(S(=O)(=O)N4CCN(c5ccccc5F)CC4)cc3c21	-23%	.	-4	-5%	-9%	.
CN(C)Cc1nc2ccccc2c(=O)n1Cc1nc(-c2cccc([N+](=O)[O-])c2)cs1	6.5µM*	34	13	.	18µM*	-19
COc1cc2nc(NCc3ccccc3Cl)n3nc(-c4cccnc4)nc3c2cc1OC	-16%	.	-15	-8%	3%	.
